Assay results taken from PubChem BioAssay (EPA / NIEHS).
Inconclusive results are not listed. Activity calls are given as the source filed them. The calls were made as follows: active = hit-call score of the fitted dose curve at least 0.9, where 1 is the maximum; inconclusive = response in the unintended direction; inactive = score below 0.9.

Assay: Tanguay_ZF_120hpf_NC_legacy: (Legacy) Oregon State University Tanguay Lab 120 Hour Post-fertilization zebrafish Assay for Notochord and Tail Malformation (AID 2283656)
Procedure: Tanguay_ZF_120hpf_legacy is a whole embryo, multiplexed endpoint assay using zebrafish larvae exposed for 120 hours post fertilization on a 96-well plate.Tanguay_ZF_120hpf_NC_legacy is one of one assay component(s) measured or calculated from the Tanguay_ZF_120hpf_legacy assay. It is designed to make measurements of zebrafish development as detected with brightfield microscopy of developing zebrafish embryos.Data from the assay component Tanguay_ZF_120hpf_NC_legacy was analyzed into 1 assay endpoints. This assay endpoint, Tanguay_ZF_120hpf_NC_legacy, was analyzed in the positive analysis fitting direction relative to DMSO as the negative control and baseline of activity. Using a type of morphology reporter, gain-of-signal activity can be used to understand changes in developmentals as they relate to the whole embryo. To generalize the intended target to other relatable targets, this assay endpoint is annotated to the zebrafish development intended target family, where the subfamily is embryonic notochord morphogenesis.
Zebrafish husbandry: Tropical 5D wild-type adult zebrafish were housed in at an approximate density of 1000 per 100 gallon tank at the Sinnhuber Aquatic Research Laboratory, Oregon State University, Corvallis, OR. Each tank was kept at standard laboratory conditions of 28C on a 14-h light/10-h dark photoperiod in fish water consisting of reverse osmosis water supplemented with a commercially available salt (Instant Ocean). Spawning funnels were placed into the tanks the night prior, and embryos were collected and staged. To increase bioavailability, the chorion was enzymatically removed using pronase (63.6mg/ml, >/= 3.5U/mg, Sigma-Aldrich: P5147) at 4 hours post fertilization (hpf) using a custom automated dechorionator.Chemical exposures: Six hpf dechorionated embryos were placed 1 embryo per well in a 96-well plate prefilled with 90 ul of EM using automated embryo placement systems (AEPS). Ten microliters of each row of dilution plate 2 was added to 2 exposure plates. The final DMSO concentration used was 0.64% (vol/vol). Thirty-two embryos were also exposed to 5uM trimethyltin chloride (positive control). Plates were sealed to prevent evaporation and foil covered to reduce light exposure and kept in a 28C incubator. Embryos were statically exposed until 120 hpf. At 24 hpf, embryos were assessed for photomotor response using a custom photomotor response analysis tool (PRAT) and for developmental toxicity endpoints (MO24: mortality at 24 hpf, DP: developmental progression, SM: spontaneous movement, and NC: notochord distortion). At 120 hpf, locomotor activity was measured using Viewpoint Zebralab and assessed for 18 endpoints. Zebrafish acquisition and analysis program (ZAAP), a custom program designed to inventory, acquire, and manage zebrafish data, was used to collect developmental endpoints as either present or absent (i.e., binary responses were recorded). If mortality occurred for an embryo (at either 24 or 120 hpf), the non-mortality endpoints were not measured.

SMILES	outcome	AC50
CNC(=O)CSP(=S)(OC)OC	inactive	
CCc1ccc(C(=O)NN(C(=O)c2cc(C)cc(C)c2)C(C)(C)C)cc1	inactive	
O=C(NC(=O)c1c(F)cccc1F)Nc1ccc(OC(F)(F)C(F)OC(F)(F)F)c(Cl)c1 (stereo unspecified)	inactive	
CNC(=O)Oc1cccc(N=CN(C)C)c1	inactive	
COP(=O)(OC)OC=C(Cl)Cl	inactive	
O=C(Nc1ccccc1)Nc1cnns1	inactive	
O=[N+]([O-])/N=C1\NCCN1Cc1ccc(Cl)nc1	inactive	
CCN(CC)C(=O)SCc1ccc(Cl)cc1	inactive	
Oc1ccc(Cl)cc1Cc1ccccc1	inactive	
O=[N+]([O-])c1c(Cl)c(Cl)c(Cl)c(Cl)c1Cl	inactive	
COc1nn(CSP(=S)(OC)OC)c(=O)s1	inactive	
O=C(O)CCCOc1ccc(Cl)cc1Cl	inactive	
CN1CSC(=S)N(C)C1		6.95 µM (active)
CNC(=O)/C=C(\C)OP(=O)(OC)OC	inactive	
CC(C)OC(=O)Nc1cccc(Cl)c1	inactive	
CCC(C)(NC(=O)c1cc(Cl)c(C)c(Cl)c1)C(=O)CCl (stereo unspecified)	inactive	
C[C@H]1[C@H](c2ccc(Cl)cc2)SC(=O)N1C(=O)NC1CCCCC1	inactive	
CCCN(CCOc1c(Cl)cc(Cl)cc1Cl)C(=O)n1ccnc1	inactive	

SMILES	outcome	AC50
CC(C)(C)C(O)C(Oc1ccc(Cl)cc1)n1cncn1 (stereo unspecified)	inactive	
CC[C@H](C)[C@H]1O[C@]2(C=C[C@@H]1C)C[C@@H]1C[C@@H](C/C=C(\C)[C@@H](O[C@H]3C[C@H](OC)[C@@H](O[C@H]4C[C@H](OC)[C@@H](O)[C@H](C)O4)[C@H](C)O3)[C@@H](C)/C=C/C=C3\CO[C@@H]4[C@H](O)C(C)=C[C@@H](C(=O)O1)[C@]34O)O2 (tested in a mixture with another compound)	inactive	
C#CCN1C(=O)COc2cc(F)c(N3C(=O)C4=C(CCCC4)C3=O)cc21	inactive	
ClC1C(Cl)C(Cl)C(Cl)C(Cl)C1Cl (stereo unspecified)	inactive	
N#Cc1c(Cl)c(Cl)c(Cl)c(C#N)c1Cl	inactive	
CCCN(CCC)c1c([N+](=O)[O-])cc(C(F)(F)F)cc1[N+](=O)[O-]	inactive	
O=C1c2ccccc2C(=O)N1SC(Cl)(Cl)Cl	inactive	
Oc1cc(Cl)ccc1Oc1ccc(Cl)cc1Cl	inactive	
CNC(=O)Oc1ccccc1OC(C)C	inactive	
COP(=S)(OC)Oc1ccc([N+](=O)[O-])cc1	inactive	
O=S(=O)(O)C(F)(F)C(F)(F)C(F)(F)C(F)(F)C(F)(F)C(F)(F)C(F)(F)C(F)(F)F	inactive	
CC1(c2ccc(Oc3ccccc3)cc2)OC(=O)N(Nc2ccccc2)C1=O (stereo unspecified)	inactive	
Clc1ccccc1-c1nnc(-c2ccccc2Cl)nn1	inactive	
COP(=S)(OC)Oc1ccc(SC)c(C)c1	inactive	
O=C(O)COc1ccc(Cl)cc1Cl	inactive	
Cc1[nH]c(=O)n(C(C)(C)C)c(=O)c1Cl	inactive	
CCOCN(C(=O)CCl)c1c(C)cccc1CC	inactive	
O=C(O)C(F)(F)C(F)(F)C(F)(F)C(F)(F)C(F)(F)C(F)(F)C(F)(F)F	inactive	
